Experimental data: PubChem BioAssay
Calls of active or inactive are those of the source.

Assays:
[1] = tested on: PRMT1 (protein arginine N-methyltransferase 1); assay: small molecules binding arginine methyltransferase PRMT1 – biochemical, small-molecule microarray, 635 nm fluorescence, primary screen (AID 1088); details: higher = more signal;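 further: binding of Prmt1 protein to compounds spotted on small-molecule microarray slides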
[2] = growth effects on S. cerevisiae YJM789 – YJM789 clinical isolate, OD600, 24 h, basal, primary screen (AID 1089); details: higher = more signal, called active from +8 up or from −8 down;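 further: growth of clinical yeast isolate S. cerevisiae YJM 789 seeded 1000 cells per well; test concentration not given here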
[3] = S. pombe growth modifiers, basal conditions – strain 972, OD600, 24 h, no modulator, primary screen (AID 1090);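 further: basal condition with compound alone and no growth modifier present; test concentration not given here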; details: S. pombe 972 growth, higher = more signal, called active from +8 up or from −8 down
[4] = budding yeast growth modifiers under rapamycin – strain BY4716, OD600, 96 h, primary screen (AID 1091); further: test concentration not given here; details: S. cerevisiae BY4716 + rapamycin, higher = more signal, called active from +8 up or from −8 down
[5] = biological target: Torsin-1A-interacting protein 2 (Homo sapiens) (UniProt Q8NFQ8); assay: small molecules binding lysate-expressed LULL1 – cell lysate, human LULL1 lysate, 635/667 nm fluorescence, primary screen (AID 1092); details: small-molecule microarray, hLULL1 lysate binding, 635 nm fluorescence; higher = more signal;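 further: probe is lysate of COS7 cells overexpressing human LULL1; score merges per-feature 667 nm fluorescence with signal-to-noise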
[6] = optical density change of DRC41 E. coli – strain DRC41, OD650, 24 h, E. coli filamentation project, primary screen (AID 1093);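 further: MC1000 strain lacking acrAB efflux and sulA so SOS filamentation is blocked; test concentration not given here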; details: E. coli DRC41 growth, higher = more signal, called active from +8 up or from −8 down
[7] = probe aLefty2 binding to arrayed compounds – biochemical, biotinylated probe, 635/667 nm fluorescence, primary screen (AID 1094); details: small-molecule microarray, higher = more signal;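 further: score merges spot fluorescence near 667 nm with spot signal-to-noise ratio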
[8] = tested on: Noggin (protein binding on small-molecule microarray); assay: small molecules binding Noggin protein – biochemical, 635/667 nm fluorescence, primary screen (AID 1095); details: 635 nm fluorescence, higher = more signal;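 further: score merges 667 nm feature fluorescence with signal to noise over triplicate slides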
[9] = biological target: Neurogenic locus notch homolog protein 3 (Homo sapiens) (UniProt Q9UM47); assay: small molecules binding NOTCH3 protein – biochemical, 635/667 nm fluorescence, primary screen (AID 1096); details: small-molecule microarray, 635 nm fluorescence, higher = more signal
[10] = probe aEGFR binding to arrayed compounds – biochemical, biotinylated probe, 635/667 nm fluorescence, primary screen (AID 1097); details: small-molecule microarray, higher = more signal;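 further: probe is a biotinylated anti-EGFR antibody binding compounds printed on slides; score combines fluorescence near 667 nm and signal to noise of each spot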

Torsin-1A-interacting protein 2 (Homo sapiens), sequence (Q8NFQ8 whole entry, looked up): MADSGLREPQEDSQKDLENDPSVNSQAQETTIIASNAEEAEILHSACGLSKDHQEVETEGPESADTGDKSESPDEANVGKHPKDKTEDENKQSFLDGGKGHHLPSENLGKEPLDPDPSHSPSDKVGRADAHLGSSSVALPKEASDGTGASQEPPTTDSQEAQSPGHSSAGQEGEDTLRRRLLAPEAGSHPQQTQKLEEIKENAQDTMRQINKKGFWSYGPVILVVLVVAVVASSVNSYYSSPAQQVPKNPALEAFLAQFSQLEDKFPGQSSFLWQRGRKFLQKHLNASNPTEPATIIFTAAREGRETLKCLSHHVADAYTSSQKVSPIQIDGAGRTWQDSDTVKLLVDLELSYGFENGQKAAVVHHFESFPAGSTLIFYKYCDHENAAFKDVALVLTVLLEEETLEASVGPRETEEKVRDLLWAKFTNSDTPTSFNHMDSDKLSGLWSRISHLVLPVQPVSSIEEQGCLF
Neurogenic locus notch homolog protein 3 (Homo sapiens), sequence (Q9UM47 whole entry, looked up): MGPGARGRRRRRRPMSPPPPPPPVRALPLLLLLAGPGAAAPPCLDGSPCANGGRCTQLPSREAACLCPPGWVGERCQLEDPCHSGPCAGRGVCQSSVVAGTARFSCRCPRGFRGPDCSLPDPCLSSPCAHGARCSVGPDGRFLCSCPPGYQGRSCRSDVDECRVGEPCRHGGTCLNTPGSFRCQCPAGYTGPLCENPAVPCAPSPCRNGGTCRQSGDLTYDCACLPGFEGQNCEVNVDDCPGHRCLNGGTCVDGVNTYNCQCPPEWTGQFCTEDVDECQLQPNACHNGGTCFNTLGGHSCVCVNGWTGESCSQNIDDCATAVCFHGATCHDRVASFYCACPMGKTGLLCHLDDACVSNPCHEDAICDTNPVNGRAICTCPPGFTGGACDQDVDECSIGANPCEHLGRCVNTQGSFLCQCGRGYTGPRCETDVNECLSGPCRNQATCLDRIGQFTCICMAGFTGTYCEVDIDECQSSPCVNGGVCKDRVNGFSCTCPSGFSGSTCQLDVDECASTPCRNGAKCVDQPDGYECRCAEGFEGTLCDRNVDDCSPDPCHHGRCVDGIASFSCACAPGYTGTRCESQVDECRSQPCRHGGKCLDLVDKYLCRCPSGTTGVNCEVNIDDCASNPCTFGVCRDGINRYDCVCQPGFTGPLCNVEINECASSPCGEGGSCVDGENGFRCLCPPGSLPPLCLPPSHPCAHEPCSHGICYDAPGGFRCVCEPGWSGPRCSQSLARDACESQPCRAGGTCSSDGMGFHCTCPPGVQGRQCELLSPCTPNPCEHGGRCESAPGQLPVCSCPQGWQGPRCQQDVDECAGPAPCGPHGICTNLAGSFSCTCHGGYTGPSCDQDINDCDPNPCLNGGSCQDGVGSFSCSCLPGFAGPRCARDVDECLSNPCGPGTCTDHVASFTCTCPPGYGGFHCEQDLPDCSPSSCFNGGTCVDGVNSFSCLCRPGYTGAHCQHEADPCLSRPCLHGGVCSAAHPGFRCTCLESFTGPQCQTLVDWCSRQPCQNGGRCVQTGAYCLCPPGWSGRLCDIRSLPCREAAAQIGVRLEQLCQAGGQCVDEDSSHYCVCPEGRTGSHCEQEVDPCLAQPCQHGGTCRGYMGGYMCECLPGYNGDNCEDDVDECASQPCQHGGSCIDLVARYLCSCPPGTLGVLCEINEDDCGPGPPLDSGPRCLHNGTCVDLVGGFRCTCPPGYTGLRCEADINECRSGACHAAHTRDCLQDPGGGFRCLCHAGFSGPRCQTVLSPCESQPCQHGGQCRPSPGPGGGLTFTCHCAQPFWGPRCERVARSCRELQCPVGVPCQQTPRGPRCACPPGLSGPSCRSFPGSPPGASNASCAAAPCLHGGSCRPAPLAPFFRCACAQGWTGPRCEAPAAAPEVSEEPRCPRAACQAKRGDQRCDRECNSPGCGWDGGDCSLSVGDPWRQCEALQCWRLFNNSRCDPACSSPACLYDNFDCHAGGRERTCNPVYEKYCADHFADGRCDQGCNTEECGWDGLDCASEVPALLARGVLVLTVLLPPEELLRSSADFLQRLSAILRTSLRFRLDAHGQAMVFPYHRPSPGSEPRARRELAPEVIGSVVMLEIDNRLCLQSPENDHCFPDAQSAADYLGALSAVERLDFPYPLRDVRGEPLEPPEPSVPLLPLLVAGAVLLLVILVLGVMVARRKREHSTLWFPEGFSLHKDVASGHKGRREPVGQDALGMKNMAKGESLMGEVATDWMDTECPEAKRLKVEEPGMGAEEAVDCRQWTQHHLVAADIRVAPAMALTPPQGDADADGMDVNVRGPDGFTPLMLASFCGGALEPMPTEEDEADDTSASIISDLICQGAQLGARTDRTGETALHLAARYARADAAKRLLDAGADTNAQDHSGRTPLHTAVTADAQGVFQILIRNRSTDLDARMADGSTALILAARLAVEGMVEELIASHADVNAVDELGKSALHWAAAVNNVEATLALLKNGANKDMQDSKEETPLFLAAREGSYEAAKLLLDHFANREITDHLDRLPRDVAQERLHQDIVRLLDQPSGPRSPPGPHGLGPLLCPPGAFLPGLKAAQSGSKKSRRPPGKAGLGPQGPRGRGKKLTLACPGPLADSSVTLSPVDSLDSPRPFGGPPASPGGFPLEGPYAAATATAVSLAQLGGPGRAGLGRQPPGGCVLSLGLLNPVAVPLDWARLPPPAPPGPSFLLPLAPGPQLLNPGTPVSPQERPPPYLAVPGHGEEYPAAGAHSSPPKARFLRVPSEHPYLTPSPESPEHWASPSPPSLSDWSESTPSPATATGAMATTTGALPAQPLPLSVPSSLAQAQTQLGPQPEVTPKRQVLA

SMILES | composite z-score [1] | z-score [2] | z-score [3] | z-score [4] | composite z-score [5] | z-score [6] | composite z-score [7] | composite z-score [8] | composite z-score [9] | composite z-score [10]
CC(C)N1CC=CC23O[C@@H]4C=CCCOC(=O)C4[C@H]2C(=O)N(CCCO)[C@@H]3C1=O (stereo not given in full) | 0.521 | -0.198 (inactive) | -0.861 (inactive) | -0.824 (inactive) | 2.1 | 2.83 (inactive) | -0.215 | -0.0322 | 0.236 | -0.226
CCCC=C(CCC)[C@@H](NP(=O)(c1ccccc1)c1ccccc1)c1ccc(-c2ccccc2)cc1 | 1.54 | 1.09 (inactive) | 2.34 (inactive) | 1.84 (inactive) | 3.11 | -0.932 (inactive) | 0.123 | 0.649 | 1.12 | 0.0825
NC(=O)NCC#Cc1ccc2c(c1)[C@]1(C(=O)N2)[C@H](C(=O)N2CCN(c3ncccn3)CC2)[C@H]2C(=O)O[C@H](c3ccccc3)[C@H](c3ccccc3)N2[C@@H]1c1ccc(O)cc1 | 1.33 | 0.541 (inactive) | -0.281 (inactive) | 0.971 (inactive) | 0.828 | -0.653 (inactive) | 0.109 | 0.517 | 1.08 | 0.0283
CCCCC=C[C@@H](NC(=O)OCc1ccccc1Cl)c1ccccc1 | 1.48 | 0.952 (inactive) | 1.18 (inactive) | 2.28 (inactive) | 2.9 | -1.48 (inactive) | 1.09 | 1.34 | 1.02 | 0.98
COCCOC(=O)N1C(=O)[C@@]2(c3cc(C#CC4=CCCCC4)ccc31)[C@H](c1ccccc1OCCO)N1[C@H](c3ccccc3)[C@H](c3ccccc3)OC(=O)[C@H]1[C@@H]2C(=O)N1CCN(c2ncccn2)CC1 | 1.57 | 0.218 (inactive) | -0.377 (inactive) | 2.44 (inactive) | 0.456 | 1.05 (inactive) | -0.142 | 0.729 | 1.12 | -0.067
CCCNC(=O)[C@@]1(C)c2ccccc2C(=O)N(c2ccc(C)cn2)[C@H]1c1ccc(CO)cc1 | -0.266 | -0.788 (inactive) | -0.164 (inactive) | -0.145 (inactive) | 3.4 | -0.618 (inactive) | -0.0352 | 0.146 | -0.0421 | -0.0828
COCC(=C=CC[C@H](O)c1ccccc1OCCO)C[C@H](O)c1ccccn1 | 1.14 | 0.636 (inactive) | -0.422 (inactive) | -0.505 (inactive) | 3.35 | 0.723 (inactive) | -0.138 | 0.808 | -0.0439 | 0.122
C=CCN1C(=O)[C@]2(CCS(=O)(=O)c3ccccc3)N=C(c3ccc(OCCCO)cc3)O[C@@H]2c2ccccc21 | 1.54 | -0.523 (inactive) | -1.16 (inactive) | 2.46 (inactive) | 3.65 | 0.624 (inactive) | 0.0416 | 1.49 | 1.1 | 0.0574
COc1cc(NN2C(C(O)c3ccc(N(C)C)cc3)C=CC3C(=O)N(c4ccccc4)C(=O)C32)cc(OC)c1OC (stereo not given) | 0.824 | 0.146 (inactive) | -0.424 (inactive) | -0.363 (inactive) | 1.4 | -1.58 (inactive) | 0.473 | -0.308 | 0.544 | 0.0955
CC[C@@H]1C=C(C(=O)O)[C@H](c2ccc(C#N)cc2)N1S(=O)(=O)c1ccc(C)cc1 | 0.799 | -0.407 (inactive) | -0.185 (inactive) | -0.104 (inactive) | 3.47 | 0.405 (inactive) | 0.283 | -0.911 | 0.314 | 0.122
CCOc1cc(C(O)C2C=CC3C(=O)NC(=O)C3N2Nc2ccc(Cl)cc2Cl)ccc1O (stereo not given) | -1.54 | -1.36 (inactive) | -1.29 (inactive) | 0.339 (inactive) | 0.0486 | -0.847 (inactive) | 0.0717 | -0.26 | -1.31 | -0.16
CO[C@H]1O[C@H](CO)[C@@H](OC(=O)Nc2ccc(Br)cc2)[C@@H]2OC(=O)[C@@H](Cc3ccccc3)C/C=C/C[C@H](Cc3ccccc3)C(=O)O[C@@H]12 | 1.44 | 1.1 (inactive) | -0.295 (inactive) | 3.58 (inactive) | 2.01 | 1.03 (inactive) | 0.0378 | 0.202 | 0.464 | -0.0668
COc1ccc(CCNC(=O)[C@@]2(c3ccc([N+](=O)[O-])cc3)CC(=O)N(C3CCCCC3)[C@@H]2c2ccc(CO)cc2)cc1 | 1.29 | 0.812 (inactive) | -0.501 (inactive) | 0.361 (inactive) | 2.75 | 1.3 (inactive) | 0.157 | -0.23 | 0.627 | -0.0452
CC1=C2[C@@H](CCc3ccccc3)OB(O)C[C@@H]2[C@@H]2C(=O)N(Cc3ccccc3)C(=O)[C@@H]2C1 | 0.433 | -0.763 (inactive) | -2.47 (inactive) | -0.993 (inactive) | 1.24 | -0.116 (inactive) | -0.116 | 0.694 | 0.57 | -0.0381
C=C(C(=O)CC[C@H](OC(=O)c1ccccc1-c1ccccc1C(=O)O)c1cccc(OCCO)c1)C(C)C | 0.0697 | 0.521 (inactive) | -0.561 (inactive) | -0.518 (inactive) | -0.138 | -0.164 (inactive) | -0.191 | 0.437 | 0.324 | -0.18
CCOC(=O)C[C@H]1[C@H](OC(=O)c2ccc(C(=O)c3ccccc3)cc2)[C@@H](NC(=O)CC(C)C)c2cc(OCCCO)ccc2N1C(=O)c1ccccc1 | 1.34 | -0.327 (inactive) | -0.333 (inactive) | 0.276 (inactive) | 2.03 | -0.747 (inactive) | 0.0769 | 0.937 | 0.961 | 0.0807
C=CCC(OC(C)=O)[C@@H]1[C@@H](N(Cc2ccc(-c3cccc(C(F)(F)F)c3)o2)C(=O)Cc2ccc(OC)cc2)c2cc(OCCCO)ccc2N1C(=O)c1ccc(-c2ccccc2)cc1 (stereo not given in full) | 0.62 | 0.282 (inactive) | 0.297 (inactive) | 0.322 (inactive) | 0.442 | -0.936 (inactive) | -0.0436 | -0.478 | -0.449 | -0.146
C=CCNC(=O)[C@H]1[C@@H]2C(=O)O[C@@H](c3ccccc3)[C@@H](c3ccccc3)N2[C@@H](c2ccccc2OCCO)[C@]12C(=O)N(C(=O)OCCOC)c1ccc(C#CC3(O)CCCCCC3)cc12 | 1.56 | -0.22 (inactive) | -0.444 (inactive) | 4.93 (inactive) | 3.1 | 1.31 (inactive) | -0.0499 | 0.592 | 0.759 | -0.0455
CCC#CCN(Cc1ccccc1Br)[C@H](/C=C/C1CC1)[C@@H](O)Cc1ccccc1 | -0.134 | -2.3 (inactive) | -1.55 (inactive) | -1.72 (inactive) | -0.783 | 1.35 (inactive) | 0.208 | -0.679 | -0.838 | -0.18
COc1ccccc1CN1C(=O)c2ccccc2[C@](Cc2ccccc2I)(C(=O)O)[C@@H]1c1ccc(CO)cc1 | 1.51 | 0.443 (inactive) | 0.812 (inactive) | -0.0193 (inactive) | 2.45 | 1.28 (inactive) | -0.0031 | 0.653 | 1 | 0.554
COCCOC(=O)N1C(=O)[C@@]2(c3cc(C#CC4=CCCCC4)ccc31)[C@H](C(=O)Nc1nc3ccccc3s1)[C@H]1C(=O)O[C@H](c3ccccc3)[C@H](c3ccccc3)N1[C@@H]2c1ccc(O)cc1 | 1.55 | 0.128 (inactive) | -0.663 (inactive) | 0.364 (inactive) | 2.38 | 0.0627 (inactive) | -0.0823 | 1.21 | 1.07 | -0.0975
[N-]=[N+]=Nc1ccccc1C[C@]1(C(=O)NCC(O)CO)COC(c2ccc(OCCCO)cc2)=N1 (stereo not given in full) | 0.149 | 0.887 (inactive) | -0.13 (inactive) | 0.69 (inactive) | 3.11 | 1.05 (inactive) | 0.23 | -0.906 | -1.26 | 0.58
COCCOC(=O)N1C(=O)[C@@]2(c3cc(C#CCC(C(=O)OC)C(=O)OC)ccc31)[C@H](c1ccc(OCCO)cc1)N1[C@H](c3ccccc3)[C@H](c3ccccc3)OC(=O)[C@H]1[C@@H]2C(=O)N1CCc2cc(OC)c(OC)cc2C1 | 1.55 | 2.13 (inactive) | 2 (inactive) | 5.2 (inactive) | 2.81 | 0.713 (inactive) | 0.0146 | 1.72 | 1.06 | 0.091
C=CC[C@]1(C(=O)N2CCCCC2)N=C(c2ccc(OCCCO)cc2)O[C@H]1c1ccccc1CN=[N+]=[N-] | 1.54 | -1.66 (inactive) | -0.442 (inactive) | -0.837 (inactive) | 3.19 | 0.937 (inactive) | -0.013 | 0.562 | 1.08 | -0.0512
COc1cc(NN2C(C(O)c3cc(OC)c(OC)c(OC)c3)C=CC3C(=O)N(C)C(=O)C32)cc(OC)c1OC (stereo not given) | 0.986 | -0.871 (inactive) | -0.724 (inactive) | -0.0522 (inactive) | 3.37 | -0.678 (inactive) | 0.16 | -0.112 | 1.06 | 0.08
C#Cc1cc2ccccc2oc1=O | 0.914 | -1.81 (inactive) | -7.83 (inactive) | -1.11 (inactive) | 0.969 | -1.45 (inactive) | -0.313 | -2.71 | -1.32 | -0.325
O=C1C2C=CC(C(O)c3cccc(O)c3)N(Nc3ccc([N+](=O)[O-])cc3)C2C(=O)N1c1ccccc1 (stereo not given) | 0.622 | 0.706 (inactive) | 0.667 (inactive) | 1.3 (inactive) | 1.87 | 0.404 (inactive) | -0.021 | 0.196 | 0.715 | -0.0041
CC[C@@H]1O[Si](C(C)C)(C(C)C)c2c1cc(-c1cc(C)c(OC)c(C)c1)nc2-c1ccc(Oc2ccccc2)cc1 | -0.0555 | 0.0662 (inactive) | 0.131 (inactive) | -0.798 (inactive) | -0.346 | -0.333 (inactive) | -0.123 | 0.0174 | 0.0178 | -0.162
Cc1ccc(S[C@]2(C(=O)NCCN3CCOCC3)CC(=O)N(Cc3ccccc3Cl)[C@@H]2c2ccc(CO)cc2I)cc1 | 0.443 | -0.841 (inactive) | -3.57 (inactive) | 0.665 (inactive) | 2.77 | -0.373 (inactive) | 0.508 | -0.064 | -0.364 | -0.455
